MRP1 act = H69AR viability gain despite doxorubicin, primary screen, MRP-1 activator project, H69AR cells, CellTiter-Glo; viability increase, % at 10 µM; 140,000 tested, 0.61% active; viability rescue;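 active = viability gain under doxorubicin at or above a set limit, the compound median plus 3 SD, cut at about 4.7% in these data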;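 also: MRP-1 overexpressing cells given doxorubicin 25 µM after compound pretreatment; 18-22 h compound pretreatment then 72 h with doxorubicin before readout; 0% = doxorubicin-only wells and 100% = vehicle-treated cells without doxorubicin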
ERa coact inh = ERα–SRC-1 coactivator interaction inhibitors, primary screen, biochemical, TR-FRET, ERα LBD, estradiol-bound | Estrogen receptor (Homo sapiens), P03372 | inhibition, % at 25.6 µM | 86,000 tested, 1.7% active | TR-FRET ER-alpha LBD / SRC-1 peptide; in the data active = inhibition above about 50%;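 also: 0% = receptor plus peptide control and 100% = peptide only without receptor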
ERb SRC1 inh = inhibitors of ERβ-SRC1 coactivator interaction, primary screen, biochemical, TR-FRET, ERβ LBD, SRC-1 peptide; Estrogen receptor beta (Homo sapiens), Q92731; TR-FRET ER-beta LBD / SRC1-Cy5 peptide binding; receptor agonist-loaded with 1 µM estradiol; inhibition, % at 25.6 µM; 86,000 tested, 1.3% active;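 active = compounds whose percent inhibition of the receptor-coactivator binding signal exceeds about 50% in the single-dose screen, limit read from the data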;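 also: 0% = receptor plus peptide wells without compound and 100% = peptide-only wells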
Target sequence (Q92731 whole entry, looked up, the tested form may be a part): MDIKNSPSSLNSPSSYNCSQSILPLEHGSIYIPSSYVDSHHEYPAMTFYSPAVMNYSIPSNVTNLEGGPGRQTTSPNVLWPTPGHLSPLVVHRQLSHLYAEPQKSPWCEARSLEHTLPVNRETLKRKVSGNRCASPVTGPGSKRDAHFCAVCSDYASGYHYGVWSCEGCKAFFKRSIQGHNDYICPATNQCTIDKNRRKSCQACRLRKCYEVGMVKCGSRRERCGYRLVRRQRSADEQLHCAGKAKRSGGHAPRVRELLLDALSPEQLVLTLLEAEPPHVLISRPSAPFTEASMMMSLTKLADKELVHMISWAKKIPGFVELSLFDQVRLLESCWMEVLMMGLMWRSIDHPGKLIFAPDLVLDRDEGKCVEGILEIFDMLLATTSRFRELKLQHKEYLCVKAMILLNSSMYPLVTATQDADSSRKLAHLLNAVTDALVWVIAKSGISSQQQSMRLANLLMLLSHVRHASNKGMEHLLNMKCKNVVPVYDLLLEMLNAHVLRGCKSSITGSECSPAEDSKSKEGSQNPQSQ
MRP resist rev = reversal of MRP1-mediated doxorubicin resistance, primary screen, H69AR cells, doxorubicin co-treatment | H69AR cells + 2 uM doxorubicin, CellTiter-Glo, 72 h | differential viability (reversal), % at 10 µM | 85,000 tested, 0.04% active | AID 602, 2007;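 active = viability drop by adding the cancer drug above about 55%, with treated viability meeting a 40% cutoff, limit read from the data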;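 also: viability without doxorubicin minus viability with 2 µM doxorubicin for each compound; larger differential means the compound sensitizes cells more to doxorubicin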
ERa coact pot = enhancers of ERα–SRC-1 coactivator binding, primary screen, biochemical, TR-FRET, ERα LBD, low estradiol; Estrogen receptor (Homo sapiens), P03372; TR-FRET ERalpha-LBD/SRC-Cy5 coactivator binding, 2 h; 100 = basal binding, no effect; coactivator binding (% of control), % at 25.6 µM; 86,000 tested, 1.3% active; in the data active = activity above about 200%;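 also: binding measured in presence of low estradiol as agonist stimulus; 0% = peptide alone without receptor and 100% = receptor with peptide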
* hit, by the source's call; [ ] = remark or other dose. Shown are actives, neighbours in structure and some others; about 2.7% of the full set was active somewhere.

How did CCOc1ccccc1CNC(=O)c1cc2oc3ccccc3c2n1CC do in these assays?
MRP1 act: 7.6*; ERa coact inh: 0; ERb SRC1 inh: 0; MRP resist rev: 12; ERa coact pot: 104

What do the screens show for `CC(C)(C)NC(NC(=O)Cc1ccccc1)C(Cl)(Cl)Cl` (centres undefined)?
MRP1 act: 5.3*

How did O=C(CSc1nc2c(sc3ccccc32)c(=O)n1Cc1ccco1)NCC1CCCO1 (centres undefined) do in these assays?
MRP1 act: -2; ERa coact inh: 12; ERb SRC1 inh: 39; MRP resist rev: 15; ERa coact pot: 279*[fluorescence artefact?]

What do the screens show for `COc1ccc(C(=O)CSc2nnc(-c3ccccn3)n2Cc2ccco2)cc1`?
MRP1 act: -4; ERa coact inh: 14; ERb SRC1 inh: 14; MRP resist rev: 2; ERa coact pot: 271*[fluorescence artefact?]

Results for COc1cccc(Nc2ncc(C(=O)O)c3ccccc23)c1 ?
MRP1 act: 5.1*; ERa coact inh: 3; ERb SRC1 inh: 3; MRP resist rev: 0; ERa coact pot: 110

How did Cc1nc(=O)c(-c2ccccc2)c(C)n1CCCO do in these assays?
MRP1 act: -1; ERa coact inh: -8; ERb SRC1 inh: 3; ERa coact pot: 143

Results for Cc1oc(-c2ccc(F)cc2)cc1-c1nn2c(-c3ccoc3C)nnc2s1 ?
ERa coact inh: 79*[fluorescence artefact?]; ERb SRC1 inh: 63*; MRP resist rev: 6; ERa coact pot: 67

Results for CCCCc1ccc(NC(=O)c2c(C)noc2C)cc1 ?
MRP1 act: 8.7*; ERa coact inh: 12; ERb SRC1 inh: 5; MRP resist rev: 22; ERa coact pot: 72

How did Cc1nc2ccc3nc(NC(=O)c4ccco4)sc3c2s1 do in these assays?
ERa coact inh: 44; ERb SRC1 inh: 50*[fluorescence artefact?]; MRP resist rev: 12; ERa coact pot: 183

What do the screens show for `NC1C2CN(c3nc4c(cc3F)c(=O)c(C(=O)O)cn4-c3ccc(F)cc3F)CC12` (centres undefined)?
MRP1 act: 6.6*

Results for CC1(C)Cc2ccccc2-c2nnnn21 ?
MRP1 act: -1; ERa coact inh: 6; ERb SRC1 inh: 97*[fluorescence artefact?]; MRP resist rev: -2; ERa coact pot: 101

What do the screens show for `CN1C(=O)/C(=C/c2cc(N=Nc3ccccc3)ccc2O)SC1=S`?
MRP1 act: -5

How did CC(O)(CS(=O)(=O)Cc1ccccc1)C(=O)Nc1cccc(C(F)(F)F)c1 (centres undefined) do in these assays?
MRP1 act: 2

What do the screens show for `CCOc1nc(NC(=O)NS(=O)(=O)Oc2cccc(Cl)c2)nc(-c2ccccc2)n1`?
MRP1 act: -1; MRP resist rev: 8

What do the screens show for `CSc1nc2ccc3nc(NC(=O)C4COc5ccccc5O4)sc3c2s1` (centres undefined)?
MRP1 act: 0; ERa coact inh: 18; ERb SRC1 inh: 12; MRP resist rev: -17; ERa coact pot: 209*[fluorescence artefact?]

How did c1cnc(SCCOc2cccc3ccccc23)nc1 do in these assays?
MRP1 act: 1; ERa coact inh: -1; ERb SRC1 inh: -12; MRP resist rev: 10; ERa coact pot: 67

What do the screens show for `Cc1noc(C)c1S(=O)(=O)N(CC(=O)O)c1ccc2c(c1)OCO2`?
MRP1 act: -1; ERa coact inh: 41; ERb SRC1 inh: 54*; MRP resist rev: -2; ERa coact pot: 60

What do the screens show for `O=c1c(Cl)c(N2CCN(S(=O)(=O)c3ccc(F)cc3)CC2)cnn1-c1cccc(Cl)c1`?
MRP1 act: -1

Results for Cc1nc2cccc(C(=O)NCc3ccccc3)c2o1 ?
MRP1 act: -2; ERa coact inh: 64*; ERb SRC1 inh: 40; ERa coact pot: 76

How did CCOC(=O)c1[nH]c(C)c(C(=O)c2ccc(C)cc2)c1C do in these assays?
MRP1 act: -1; ERa coact inh: 57*[fluorescence artefact?]; ERb SRC1 inh: 0; MRP resist rev: -23; ERa coact pot: 115

What do the screens show for `O=C(Nc1ncc(Cc2cccc(Cl)c2)s1)c1ccc([N+](=O)[O-])cc1`?
MRP1 act: 0

How did CN(C)S(=O)(=O)c1ccc(C(=O)Nc2nc(-c3cccs3)cs2)cc1 do in these assays?
MRP1 act: -1; ERa coact inh: -2; ERb SRC1 inh: 11; MRP resist rev: 8; ERa coact pot: 177

What do the screens show for `O=C(CCc1ccc(S(=O)(=O)N2CCOCC2)cc1)Nc1nc(COc2ccccc2)cs1`?
MRP1 act: 0

How did CN(C)c1cccc(C(=O)OCC(=O)Nc2nccs2)c1 do in these assays?
MRP1 act: 0

What do the screens show for `CCOC(=O)c1cc(C#N)c(Oc2ccccc2OC)nc1-c1ccccc1`?
MRP1 act: -3

How did Cc1ccc2oc(-c3cccc(NC(=O)c4cc(-n5cnnc5)ccc4Cl)c3)nc2c1 do in these assays?
MRP1 act: -1; ERa coact inh: 26; ERb SRC1 inh: 36; MRP resist rev: -5; ERa coact pot: 245*

How did O=C(NC1CCSC1=O)c1cccc(C(=O)NC2CCSC2=O)c1 (centres undefined) do in these assays?
MRP1 act: 1; ERa coact inh: 23; ERb SRC1 inh: 11; MRP resist rev: 3; ERa coact pot: 208*

What do the screens show for `O=C(CN1CCN(C/C=C/c2ccccc2)CC1)Nc1cc([N+](=O)[O-])ccc1Cl`?
MRP1 act: -4

What do the screens show for `CCn1c(Cc2ccc(OC)cc2)nnc1SCC(=O)N1CCN(c2ccccc2)CC1`?
MRP1 act: -1; ERa coact inh: -8; ERb SRC1 inh: -14; MRP resist rev: -24; ERa coact pot: 591*[fluorescence artefact?]

How did Cc1cccc(NC(=O)c2ccc(N3CCCCC3)c([N+](=O)[O-])c2)n1 do in these assays?
MRP1 act: 3

Results for CCCC(=O)Nc1ccc(C(=O)NNC(=O)COc2ccc(Br)c(C)c2)cc1 ?
MRP1 act: 1

How did COc1ccc(OC)c(C(=O)N2CCC(C(=O)c3ccc(F)cc3)CC2)c1 do in these assays?
MRP1 act: -3; ERa coact inh: -12; ERb SRC1 inh: -9; MRP resist rev: -1; ERa coact pot: 96

What do the screens show for `CC(=O)Oc1ccc2ccccc2c1C(NC(=O)Cc1ccccc1)c1ccc(Cl)cc1` (centres undefined)?
MRP1 act: -7

Compound activity (PubChem)
